Records with an inconclusive call do not appear. Unmarked numbers belong to inactive results. Calls come from the whole dose curve; as a rule, active = well fitted activation curve with a large enough effect in the signal ratio in the repeat runs (not every such curve was filed as active); inconclusive = weak or mixed curves; inactive = flat fitted curve, though single readings scatter; the % refers to the signal ratio.
% is set by controls: 0 for no effect and ±100 for the full control effect.

This assay in a line: qHTS assay to identify small molecule agonists of the hypoxia (HIF-1) signaling pathway (AID 1224846). The settings on record: HRE-bla ME-180 cells, beta-lactamase ratio, 17 h; series mostly up to 76.8 µM; activation: at the top concentration. The source says: U.S. Tox21 Program National Center for Advancing Translational Sciences [NCATS] NIH Chemical Genomics Center [NCGC] U.S. Environmental Protection Agency [EPA] National Institutes of Environmental Health Sciences [NIEHS] National Toxicology Program [NTP] U.S. Food and Drug Administration [FDA] Tox21 Assay Overview: Hypoxia-inducible factor-1 (HIF-1) is the major hypoxia-regulated transcription factor that controls cellular responses to low oxygen concentration. HIF-1 is composed of two subunits: hypoxia responsive HIF-1-alpha and constitutively expressed HIF-1-beta, which is also known as aryl hydrocarbon receptor nuclear translocator. During hypoxic conditions, HIF-1-alpha heterodimerizes with HIF-1-beta and translocates into the nucleus where the HIF-1 complex binds to the hypoxia-response element (HRE) and activates expression of target genes such as VEGF (vascular endothelial growth factor). The HIF-1 pathway is essential to normal growth and development, and is involved in the pathophysiology of cancer, inflammation, and ischemia. Using a beta-lactamase reporter-gene under control of the hypoxia response element, a cell-based assay [CellSensor(TM) HRE-bla ME-180 from Life Technologies, Carlsbad, CA] was used to measure hypoxia-induced signaling. Tox21 10K library compounds were measured for their ability to induce the reporter gene activity.
Tox21 Assay Protocol Summary: HRE-bla ME-180 cells were dispensed at 2,000 cells per well in 6 uL of assay medium containing 0.5% dialyzed FBS into black wall/clear-bottom 1536-well plates using a Multidrop Combi (Thermo Scientific, Waltham, MA) dispenser. After the assay plates were incubated at 37C and 5% CO2 for 5 hrs, 23 nL of compounds dissolved in DMSO, positive controls or DMSO only was transferred to each well of the assay plate using a Pintool station (Kalypsys, San Diego, CA). The assay plates were incubated at 37C and 5% CO2 for 17 hrs. One uL of LiveBLAzerTM B/G FRET substrate (CCF4-AM) (Life Technologies) was added to each well using a Flying Reagent Dispenser (Aurora Discovery, San Diego, CA).
On to `CC(C)OC(=O)OCOP(=O)(CO[C@H](C)Cn1cnc2c(N)ncnc21)OCOC(=O)OC(C)C`, for which the “activation” value was -0.54% [at 35.5 µM].

For `COC(=O)c1cccc(Cl)c1`, the “activation” value was -1.02%.

For the compound `OCCN1CCOCC1`, the “activation” value was -0.816%.

`c1ccc2cnccc2c1`: the “activation” value is -0.742%.

Turning to `CCOCCOCC`, the “activation” value is 0.759%.

For the compound `Cc1ccc(C)c([N+](=O)[O-])c1`, the “activation” value is -0.597%.

With `CC/C=C\CCOC(=O)c1ccccc1O`, the “activation” value is 0.887%.

As for `CN(C)CCN(C)CCO`, the “activation” value is 0.215%.

Regarding `CC1=C(O)C(=O)C(C)O1` (stereo not given), the “activation” value was 1.32%.

Regarding `CC(=O)CC(=O)OC(C)(C)C`, the “activation” value was -0.363%.

For `O=S(=O)(O)c1ccc2c(N=Nc3ccc(S(=O)(=O)O)c4ccccc34)c(O)c(S(=O)(=O)O)cc2c1`, the activation was -0.322% [at 7.01 µM].

As for `CC(=O)CCC1=C(C)CCCC1(C)C`, the “activation” value is -1.28%.

For the compound `CC(C)COC(=O)c1ccccc1`, the “activation” value was -1.77%.

As to `ONc1ccccc1`, the “activation” value was -0.708%.

For `CC(C)=CCC[C@@](C)(O)[C@H]1CC=C(C)CC1`, the “activation” value was 1.36% [at 35.5 µM].

In the case of `O=C(O)c1cc2ccccc2nc1C(=O)O`, the “activation” value is -2.4%.

For the compound `CSc1cnccn1`, the “activation” value was 0.0786%.

For `CC1(C)Oc2ccc(C#N)cc2[C@@H](N2CCCC2=O)[C@@H]1O`, the “activation” value was -0.334% [at 35.5 µM].

On to `CC(=O)O[C@H]1C[C@@H]2CC[C@@]1(C)C2(C)C`, for which the “activation” value is -0.359%.

Consider `CC(C)C[C@@H]1[C@H](c2ccccc2)OC(=O)N1CCCN1CCCCCC1`, for which the “activation” value was 0.498% [at 35.5 µM].

`COc1nc(N)nc2nc[nH]c12`: the “activation” value was -0.213%.

On to `NCC1(Cc2noc(=O)[nH]2)CCCCC1`, for which the “activation” value is -0.743%.

In the case of `CC(C)Cn1cnc2c1c(=O)n(C)c(=O)n2C`, the “activation” value is -0.294% [at 35.5 µM].

As to `Cc1c(C(=O)c2c[nH]n(C)c2=O)ccc(S(C)(=O)=O)c1C1=NOCC1`, the “activation” value is -0.511% [at 35.5 µM].

For the compound `CC1(C)Cc2cccc(N)c2O1`, the “activation” value was -0.537%.

In the case of `CO[Si](CCCn1c(=O)n(CCC[Si](OC)(OC)OC)c(=O)n(CCC[Si](OC)(OC)OC)c1=O)(OC)OC`, the “activation” value is -0.349% [at 35.5 µM].

As to `CC1CC(=O)CC(C)(C)C1` (stereo not given), the “activation” value is 0.534%.

For `O=C1c2ccccc2C(=O)c2cc(Cl)ccc21`, the activation is -0.0803% [at 7.01 µM].

Consider `CC(O)COC(C)(C)C` (stereo not given), for which the “activation” value is -1.24%.

Consider `N[C@@H](Cc1ccc(O)cc1)C(=O)O`, for which the activation is -0.522% [at 7.01 µM].

Take `CCC(C)OC(C)CC` (stereo not given): the “activation” value is -0.978%.

Regarding `CC(=O)Nc1ccc(OC(=O)c2ccccc2OC(C)=O)cc1`, the “activation” value is 0.264% [at 35.5 µM].

Consider `O=C(CCCl)NCCc1ccccc1`, for which the “activation” value is 0.688% [at 35.5 µM].

`C=Cc1ccc(C(C)(C)C)cc1`: the “activation” value was -0.896%.

Turning to `C=CC/C=C/C`, the “activation” value is -0.915%.

On to `COC(=O)c1cc(Cl)cc(Cl)c1`, for which the “activation” value was -0.426%.

`CCCC(CC)c1ccccc1` (stereo not given): the “activation” value was -0.867%.

As for `c1ccc(-c2nn[nH]n2)cc1`, the “activation” value is 0%.

On to `CC1OCCC1=O` (stereo not given), for which the “activation” value was -1.09%.

For the compound `CCCC(=O)OC/C=C(\C)CCC=C(C)C`, the “activation” value was 0.746%.

Values taken from PubChem BioAssay (Tox21).
